Bioassay records as filed in PubChem.
TDP1 cell noCPT: qHTS for Inhibitors of human tyrosyl-DNA phosphodiesterase 1 (TDP1): qHTS in cells in absence of CPT | DT40 Tdp1-/- hTDP1 cells, no CPT, ATP luminescence, 48 h | Potency, µM (highest dose often 46.2 µM), without a hit: at the highest dose activity change, negative = growth inhibition, hits mostly inhibitors | hit rate 15% among 420,000 | AID 686978, 2013; also: potency is read from the fitted curve at half-maximal effect; nearly all actives have a fitted effect of over 55% in size
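Growth kinetics read by CellTiter-Glo luminescence after ≥48 hr at 37 °C. Cells: DT40 Tdp1-/- stably carrying human TDP1, 400 per well, compound exposure in the absence of CPT (DMSO vehicle).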
12-LOX inh: inhibitors of human 12S-lipoxygenase ALOX12; P18054; purified 12hLO, xylenol orange hydroperoxide absorbance; Potency, µM (top dose mostly 108 µM), inactives show top-dose activity change, negative = inhibition, actives largely listed as inhibitors; hit rate 1.1% among 580,000; AID 1671190; also: potency is read from the fitted curve at half-maximal effect
Target sequence (P18054 whole entry, looked up): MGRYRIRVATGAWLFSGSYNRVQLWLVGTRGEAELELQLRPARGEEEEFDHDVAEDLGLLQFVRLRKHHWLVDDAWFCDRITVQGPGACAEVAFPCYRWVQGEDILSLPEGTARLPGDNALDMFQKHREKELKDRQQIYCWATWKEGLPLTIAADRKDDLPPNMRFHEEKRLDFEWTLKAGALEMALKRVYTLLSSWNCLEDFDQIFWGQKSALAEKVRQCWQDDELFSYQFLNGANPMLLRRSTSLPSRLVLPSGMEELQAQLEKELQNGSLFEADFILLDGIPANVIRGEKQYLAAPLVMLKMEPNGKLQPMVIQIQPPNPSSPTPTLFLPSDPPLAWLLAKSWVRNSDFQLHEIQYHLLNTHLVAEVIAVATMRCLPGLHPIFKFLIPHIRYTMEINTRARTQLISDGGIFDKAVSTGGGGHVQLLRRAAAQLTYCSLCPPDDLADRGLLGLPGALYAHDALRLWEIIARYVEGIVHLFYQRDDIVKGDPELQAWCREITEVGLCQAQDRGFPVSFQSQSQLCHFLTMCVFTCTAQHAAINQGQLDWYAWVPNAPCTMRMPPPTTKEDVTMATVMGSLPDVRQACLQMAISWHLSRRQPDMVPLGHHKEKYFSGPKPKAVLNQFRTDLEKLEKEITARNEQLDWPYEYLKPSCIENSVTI
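Purified human 12hLO at 150 nM in 25 mM Hepes, 0.01% Triton X-100, pH 7.0, preincubated 15 min at room temperature with compound. Reaction started with 40 uM arachidonic acid, 30 min at room temperature. Hydroperoxide measured by Fe-xylenol orange, 573/405 nm absorbance ratio.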
IL-1B inflam inh: inflammasome signaling inhibition, IL-1 beta readout; THP-1 LPS/ATP IL-1B secretion, AlphaLISA, 16 h; stronger effect = lower value; activity change, % at 57.5 µM; hit rate 4.7% among 360,000; AID 743279; in the data active = activity change below about -50%; inconclusive = mostly about -30% to -49%
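Secreted IL-1B measured by AlphaLISA bead assay after 16 h compound exposure of THP-1 cells; compounds (final up to 57.5 uM) added 1 h before LPS (250 ng/mL) and ATP (1.25 mM) stimulation; lower signal means less secretion.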
HT1080 IDH1KD tx: toxicity to HT-1080 IDH1 knockdown cells (counter line); HT-1080 IDH1 knockdown viability, ATP luminescence, 48 h; Potency, µM (highest dose often 46.1 µM), for the others: top-dose activity, negative = toxicity, usual class: cytotoxic; hit rate 2% among 360,000;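 also: potency is read from the fitted curve at half-maximal effect; 0% = DMSO wells and -100% = cell-free medium wells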
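CellTiter-Glo luminescence after 48 h compound exposure at 37 degrees C of IDH1-knockdown HT-1080 cells in 5% FBS RPMI. %Activity scaled between DMSO wells and cell-free media wells, with curves fitted and assigned curve classes.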
HT1080-NT tox: kills 2HG-producing HT-1080-NT fibrosarcoma cells. HT-1080-NT fibrosarcoma viability, CellTiter-Glo ATP luminescence, 48 h. Potency, µM (doses to about 46.1 µM), for inactives: at the highest dose activity, negative = less viability, actives largely listed as cytotoxic. hit rate 1.6% among 360,000;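 also: NT is the 2HG producing partner of a matched IDH1 knockdown line; potency is read from the fitted curve at half-maximal effect; 0% = DMSO-treated cells and -100% = media-only wells without cells; nearly all actives have a fitted effect of over 55% in size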
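HT-1080-NT; 750 cells/well; 5% FBS RPMI; 48 h compound, 37 degrees C; CellTiter-Glo luminescence; curve fitting and curve-class assignment.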
TDP1 cell CPT: DT40-hTDP1 cell growth loss with CPT; chicken DT40 Tdp1-/-;hTDP1 cells + 20 nM CPT, ATP luminescence, 48 h; Potency, µM (series often up to 46.2 µM), for inactives: at the top dose activity change, negative = growth inhibition, most hits filed as inhibitors; hit rate 12% among 420,000; also: potency is read from the fitted curve at half-maximal effect; nearly all actives have a fitted effect of over 55% in size
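Chicken DT40 Tdp1-/- cells stably complemented with human TDP1 were seeded at 400 cells/well in medium containing 20 nM camptothecin, exposed to pin-transferred compounds, and grown at 37 °C for at least 48 hr. Viability was read as ATP luminescence.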
An asterisk follows results filed as active; ? = inconclusive; / = no result given; [ ] = remark or other dose. This is one part of a sample in which hits are shown more often than they occur. Unless noted, calls follow the shape of the dose curve; as a rule, active = well fitted curve in the direction sought with a large enough effect; inconclusive = small, poorly fitted or top-dose-only effect, or another doubt; inactive = no such curve, though single readings can be large; an effect the other way counts as inactive or inconclusive. Unless noted, % is scaled to controls: 0 for no effect and ±100 for the full control effect.

SMILES	TDP1 cell noCPT	12-LOX inh	IL-1B inflam inh	HT1080 IDH1KD tx	HT1080-NT tox	TDP1 cell CPT
C=CCn1c(SCc2ccc(C(=O)Nc3nccs3)cc2)nnc1-c1ccc(C)c(Cl)c1	23µM*	-20%	-52*	?	-21%	?
CC(OC(=O)c1ccc2ccccc2c1)C(=O)N(C)Cc1ccccc1 (stereo unspecified)	21µM*	?	2	-10%	-5%	?
CSc1ccccc1CNC(=O)C1(C)CCCN1CC(C)C (stereo unspecified)	23µM*	-5%	24	-12%	3%	26µM*
Cc1sc(NC(=O)C2c3ccccc3Oc3ccccc32)c(C(=O)OC(C)C)c1C	?	-6%	/	/	/	18µM*
Cc1cccc(OCCn2nnc3ccccc32)c1C	?	-6%	-12	-3%	-1%	?
O=C(NCCC1CCCCN1S(=O)(=O)c1cccs1)C(=O)NCc1ccccc1 (stereo unspecified)	21µM*	-28%	0	-16%	-22%	15µM*
COc1cc2c(cc1OC)C(CNC(=O)C=Cc1cc(OC)c(OC)c(OC)c1)C2 (stereo unspecified)	18µM*	12%	-13	1%	-7%	?
O=C(Nc1nnc(C2=COCCO2)o1)c1ccc(S(=O)(=O)N2CCCC2)cc1	?	18%	-5	-7%	-8%	?
CCCCC(=O)NC(=S)NNC(=O)CCc1ccccc1	21µM*	-25%	174	-2%	3%	21µM*
CCc1nc2c(OCc3ccc(F)cc3)cccn2c1N(C)C(=O)c1ccncc1	-29%	-23%	13	15%	1%	-13%
COc1ccccc1CNc1ncc(-c2ccccc2)n1C	?	?	0	-5%	-19%	26µM*
COc1cc2c(NC3CCN(C(C)C)CC3)nc(N3CCCN(C)CC3)nc2cc1OCCCN1CCCC1	3.5µM*	/	/	/	/	5µM*
COc1ccc(OCCNC(=O)c2ccccc2OCC(=O)N2CCCCC2)cc1	18µM*	4%	2	-8%	-20%	21µM*
O=C1CC(N(O)C2CC(=O)N(Cc3ccccc3)C2=O)C(=O)N1Cc1ccccc1 (stereo unspecified)	10µM*	-3%	4	-2%	0%	21µM*
CC(C)=CC(=O)N(C)C(C)c1cccc([N+](=O)[O-])c1 (stereo unspecified)	/	-49%	/	/	/	/
O=C1C=CN2CCCCC2CC1 (stereo unspecified)	16µM*	?	66	0%	2%	10µM*
CCNC(=S)Nc1ccc(C)c(S(=O)(=O)Nc2ccccc2OC)c1	?	-26%	-16	-10%	7%	?
O=C1NC(c2ccc(Br)cc2)Nc2ccccc21 (stereo unspecified)	3.7µM*	?	51	12µM*	5.8µM*	6.5µM*
CC(=O)Nc1ccc(C(C#N)=Cc2ccc(N(C)CCC#N)cc2)cc1	15µM*	4%	-30	-12%	-13%	?
O=C(Cn1cnc2ccccc21)Nc1cccc(S(=O)(=O)N2CCCC2)c1	4.1µM*	/	-13	-16%	-6%	5.8µM*
CCOC(=O)c1ccc(NC(=O)Cc2coc3cc(C)cc(C)c23)cc1	18µM*	-15%	/	/	/	?
COC(=O)c1cc(CSc2nnc(NC3CCCCC3)s2)oc1C	?	?	0	18µM*	-4%	?
COc1cccc(CC(=O)Nc2cc(S(=O)(=O)N3CCOCC3)ccc2OC)c1	-17%	10%	7	-11%	-12%	7%
COc1ccc(Cl)cc1NS(=O)(=O)c1cccc(C(=O)NCC2(N(C)C)CCCCC2)c1	?	-2%	-5	1%	-13%	?
CCOc1ccccc1Cn1c(SCC(=O)NC(C)(C)C)nc2c(sc3ncccc32)c1=O	/	-5%	/	/	/	/
SMILES	TDP1 cell noCPT	12-LOX inh	IL-1B inflam inh	HT1080 IDH1KD tx	HT1080-NT tox	TDP1 cell CPT
CC(=O)c1ccc(NC(=O)CC2Sc3ccccc3NC2=O)cc1 (stereo unspecified)	13µM*	-1%	/	/	/	12µM*
CN(c1ccc(F)cc1)S(=O)(=O)c1ccc(Cl)c(C(=O)NCC2(N3CCOCC3)CCCCC2)c1	7.3µM*	-3%	?	-5%	0%	7.3µM*
Cc1ccccc1N=C1NC(=O)/C(=C/c2cccn2C)S1	23µM*	?	-1	-27%	-29%	16µM*
c1ccc2cc(OCc3nc4ccccc4[nH]3)ccc2c1	?	5%	?	1%[9.24 µM]	?	?
COc1ccc2[nH]c(C)c(CCN(Cc3cccs3)C(=S)Nc3ccccc3)c2c1	?	-26%	-50*	-11%	-2%	?
COCCNC(=O)C1(C)CCCN(Cc2ccccc2N(C)C)C1 (stereo unspecified)	-4%	-5%	12	8%	21%	-14%
COc1ccccc1N1CCN(c2nc(CNC(=O)C3CC34CCCC4)nc3ccccc23)CC1 (stereo unspecified)	21µM*	?	/	/	/	-13%[9.04 µM]
CCCCCCCCCCCCCC[N+](C)(C)Cc1ccccc1	1.1µM*	-6%[22.9 µM]	/	/	/	1.2µM*
CCOc1ccc(-c2c(C(=O)N/N=C(\C)c3cccs3)nnn2-c2nonc2N)cc1	22%	1%	33	3%	5%	8%
COc1cc2nc(NC3CCN(C)CC3)nc(N3CCCN(C)CC3)c2cc1OC	?	/	/	-3%	9%	?
CCOC(=O)N1CCN(C(=O)c2cc(-c3cccs3)nc3ccccc23)CC1	/	27%	/	/	/	/
CN1CCCC1CNC(=O)c1cc2ccccc2o1 (stereo unspecified)	/	-24%	/	/	/	/
COC(=O)Nc1ccc(S(=O)(=O)NC2CCS(=O)(=O)C2)cc1 (stereo unspecified)	-17%	-10%	24	10%	28%	-6%
COC(CNC(=O)c1cccc2c1C(=O)N(Cc1cccnc1)C2)OC	-21%	6%	-19	8%	0%	4%
CCCCCOc1ccc(NS(C)(=O)=O)cc1	-23%	9%	-13	-11%	1%	0%
CCN(CC)C1CCN(C(=O)c2cc(COc3ccccc3SC)on2)C1 (stereo unspecified)	1%	?	0	-1%	-3%	-12%
COc1ccc(-c2cc(C(=O)OCC(=O)N3CCOCC3)c3ccccc3n2)cc1	?	-28%	-54*	-16%	-1%	-15%
